SMILES strings stand for the structures. About 79,000 compounds went through this panel and 15% of them were active in at least one assay; those are over-represented in the sample as a whole. Unmarked numbers belong to inactive results. Active and inactive are the calls of the source. No stated cut-off is given here; in the data, active means growth inhibition above about 70%; inactive means the rest.

Assay [1] is described as follows: NCI Yeast Anticancer Drug Screen. Data for the rad50 strain (AID 155).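 Further: 0% = growth of vehicle-only cultures of the same strain.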 The settings on record: S. cerevisiae rad50 strain growth inhibition; at 50.0 µM; active compounds read high. An outline of the steps: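 Yeast carrying a defined DNA repair defect were exposed to test compounds, and growth was compared with vehicle-treated controls to give percent inhibition.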
A short description of assay [2]: NCI Yeast Anticancer Drug Screen. Data for the mec2-1 strain (AID 157). The settings on record: S. cerevisiae mec2-1 strain, at 50.0 µM, active compounds read high. An outline of the steps:
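Compounds were applied to mec2-1 yeast cells. Their growth was then compared with that of vehicle-treated cultures to give growth inhibition.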

Assay [3] is described as follows: NCI Yeast Anticancer Drug Screen. Data for the sgs1 mgt1 strain (AID 161).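 Further: 0% = growth of cultures given vehicle only.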 The settings on record: S. cerevisiae sgs1 mgt1 strain, at 50.0 µM, active compounds read high. The method in brief:
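Compounds are added to genetically altered yeast, and growth is compared with cultures given vehicle alone to give percent inhibition.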

The nature of assay [4]: NCI Yeast Anticancer Drug Screen. Data for the cln2 rad14 strain (AID 165).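 Further: 0% = growth equal to vehicle treated cultures.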 The settings on record: S. cerevisiae cln2 rad14 strain, at 50.0 µM, active compounds read high. The method in brief:
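Strain: cln2 rad14 yeast, altered in cell cycle control and DNA damage repair. Read-out: growth inhibition vs vehicle.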

Assay [5] is described as follows: NCI Yeast Anticancer Drug Screen. Data for the bub3 strain (AID 167). The settings on record: S. cerevisiae bub3 mutant strain, at 50.0 µM, active compounds read high. An outline of the steps:
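Compounds were applied to a genetically altered yeast strain carrying a cell-cycle control defect. Growth inhibition was scored against vehicle-treated controls.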

Assay [6] in a line: NCI Yeast Anticancer Drug Screen. Data for the mlh1 rad18 strain (AID 175). The settings on record: S. cerevisiae mlh1 rad18 strain growth inhibition; at 50.0 µM; active compounds read high. The method in brief: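 A repair-deficient yeast strain is exposed to test compound, and growth is scored relative to vehicle-treated controls.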

Take `OC(c1cccc(OCc2ccccc2)c1)c1ccccn1` (stereo unspecified): the growth inhibition in assay [1] is 4.95%; in assay [2], -6.6%; in assay [3], 2.15%; in assay [4], -20.9%; in assay [5], 2.15%; in assay [6], 2%.

In the case of `CCC(=O)Oc1ccc[nH]c1=O`, the growth inhibition in assay [1] was 1.8%; in assay [2], 21.2%; in assay [3], 4.95%; in assay [4], 24.6%; in assay [5] it was 9.95%; in assay [6] it was 14.2%.

With `CC(C)CCCC(C)C1CCC2(C)C3=C(CCC12C)C1(C)CCC(=O)C(C)(C)C1CC3` (stereo unspecified), the growth inhibition in assay [1] is 73.1% (active); in assay [2], 57.2%; in assay [3], 83.5% (active); in assay [4] it was 44.5%; in assay [5], 14.6%; in assay [6] it was 34%.

As for `CC(C(N)=O)C(=O)c1ccccc1` (stereo unspecified), the growth inhibition in assay [1] was 9.9%; in assay [2] it was -12.4%; in assay [3] it was -24.3%; in assay [4] it was -7.15%; in assay [5], -21.2%; in assay [6] it was 0.15%.

`CCNC1=C(Cl)C(=O)c2ccccc2C1=O`: the growth inhibition in assay [1] was -11.9%; in assay [2], -9.8%; in assay [3] it was 12.2%; in assay [4], -21.4%; in assay [5] it was 8.7%; in assay [6], 14.9%.

`COc1c2occc2c(N)c2ccc(=O)oc12`: the growth inhibition in assay [1] was -5.95%; in assay [2] it was -4.4%; in assay [3], -8.2%; in assay [4], -14.5%; in assay [5], -1.55%; in assay [6], -9.95%.

As to `Brc1cc(Br)cc(-c2nnc(-c3cccc4ccccc34)o2)c1`, the growth inhibition is -14.1% in assay [1]; -16.4% in assay [2]; 0.25% in assay [3]; 24.1% in assay [4]; 10.2% in assay [5]; -4.65% in assay [6].

In the case of `O=C(c1ccccc1Br)C(F)(F)F`, the growth inhibition in assay [1] is -2.6%; in assay [2], -19.5%; in assay [3], -18.4%; in assay [4] it was -17.5%; in assay [5], -43.9%; in assay [6], -3.8%.

On to `C=CCSc1nc2ccc(N=Cc3ccc([N+](=O)[O-])cc3)cc2s1`, for which the growth inhibition in assay [1] was 2.05%; in assay [2], -12.5%; in assay [3], -8.7%; in assay [4], -14.6%; in assay [5], 5.95%; in assay [6] it was -21.2%.

In the case of `O=C(NC(=O)c1ccccc1[N+](=O)[O-])Nc1ccc(Oc2ncc(Br)cn2)c(Cl)c1`, the growth inhibition in assay [1] was -1.35%; in assay [2] it was -30.8%; in assay [3], -19.4%; in assay [4], 0.6%; in assay [5], -9.25%; in assay [6], -56.8%.

Turning to `CC(=O)Nc1ccc(C(=O)NN2C(=O)C(Cl)C2c2ccc(Cl)cc2)cc1` (stereo unspecified), the growth inhibition in assay [1] is -50.3%; in assay [2], -32.3%; in assay [3], -42.8%; in assay [4], -27.3%; in assay [5], -28.9%; in assay [6], -43.5%.

Take `O=Cc1c(Cl)c(Cl)c(Cl)c(Cl)c1Cl`: the growth inhibition in assay [1] is -2.3%; in assay [2], 6.3%; in assay [3], 16.9%; in assay [4], -39.6%; in assay [5], 4.6%; in assay [6], 51.1%.

Take `O=C1COC(c2ccccc2O)=NN1CCCN1CCCC1`: the growth inhibition in assay [1] was 12.9%; in assay [2] it was -23.8%; in assay [3], 21%; in assay [4], -3.4%; in assay [5], 14.1%; in assay [6], 25.3%.

`O=C(Nc1ncccn1)c1ccc(Cl)cc1Cl`: the growth inhibition in assay [1] is -11.9%; in assay [2] it was 4.8%; in assay [3], 30.6%; in assay [4], -21.5%; in assay [5], 10.6%; in assay [6], 32.3%.

For the molecule `CC(C)CCOc1ccc(C(N)=S)c2ccccc12`, the growth inhibition was 80% (active) in assay [1]; 96.8% (active) in assay [2]; 96.4% (active) in assay [3]; 68.5% in assay [4]; 84% (active) in assay [5]; 95.2% (active) in assay [6].

For `CN(C(=O)Sc1ccc([N+](=O)[O-])cc1)c1ccc([N+](=O)[O-])cc1`, the growth inhibition in assay [1] is 1.3%; in assay [2], 15.2%; in assay [3] it was 9.8%; in assay [4], 4.05%; in assay [5] it was 31.4%; in assay [6] it was 21.3%.

`C[C@]12CC[C@@H]3c4ccc(OS(=O)(=O)O)cc4CC[C@H]3[C@@H]1CCC2=O`: the growth inhibition was 22.2% in assay [1]; -0.4% in assay [2]; 12.2% in assay [3]; 18.4% in assay [4]; 23.6% in assay [5]; 3.15% in assay [6].

Turning to `CC1COB(c2ccccc2)OCC(C)N1CNC(=O)C1=C(O)C2(O)C(O)=C3C(=O)C4C(O)=CC=CC4C(C)(O)C3CC2C(N(C)C)C1=O` (stereo unspecified), the growth inhibition is -8.75% in assay [1]; 33.2% in assay [2]; 34.6% in assay [3]; -16.6% in assay [4]; -6.85% in assay [5]; 38.6% in assay [6].

For `CCOC(=O)CCC(=O)N(CC)CC`, the growth inhibition was 8.7% in assay [1]; 16.6% in assay [2]; 16.4% in assay [3]; 9.9% in assay [4]; -10.9% in assay [5]; -13% in assay [6].

As to `O=C1NOCC1NCc1c(O)ccc2ccccc12` (stereo unspecified), the growth inhibition in assay [1] is 19.9%; in assay [2], 13.2%; in assay [3], 33.7%; in assay [4], 26.6%; in assay [5], 17.9%; in assay [6] it was 23.2%.

In the case of `COC1=CC(=O)N(C)C(O)C1(C#N)OC1OC(CO)C(O)C(O)C1O` (stereo unspecified), the growth inhibition was 5.25% in assay [1]; -12.8% in assay [2]; -7.5% in assay [3]; 18.6% in assay [4]; -17.9% in assay [5]; -40.9% in assay [6].
